From PubChem BioAssay (EPA / NIEHS)
“And” between values parts separate entries of the source, which are not always exact repeats. Identical values can stand only once. A structure can be active in one record and inactive in another. The source made the active and inactive calls. How the source made its calls: active means hit-call score of the fitted dose curve at least 0.9, where 1 is the maximum; inactive means score below 0.9.

Legend:
[1] = ATG_ISRE_CIS: Attagene CIS-FACTORIAL HepG2 Assay for human Interferon Regulatory Factor 1 (IRF1) binding to an Interferon-Stimulated Response Element (ISRE) (AID 2282948); details: HepG2 ISRE cis-reporter (Attagene), mRNA transcription readout; actives raise or lower the signal
Procedure, shortened: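 Endogenous transcription factor activity read as reporter transcript abundance via RT-PCR and capillary electrophoresis. HepG2 cells transiently transfected, 24 h chemical exposure. Gain or loss fitted against DMSO baseline.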

[2] = ATG_M_32_CIS: Attagene CIS-FACTORIAL HepG2 Assay for M32 Transcription Factor (Internal Marker) (AID 2282949); details: HepG2 Attagene cis-factorial M32 reporter, mRNA; actives raise or lower the signal;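 further: background control marker of the multiplexed CIS panel rather than a real target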
Procedure, shortened: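 HepG2 human liver cells transiently transfected with cis-promoter-driven multiple reporter transcription units, dosed 24 h. Reporter mRNA quantified by RT-PCR, FAM-labelled primer extension, HpaI digest and capillary electrophoresis; bidirectional fit versus DMSO baseline.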

[3] = ATG_M_06_CIS: Attagene CIS-FACTORIAL HepG2 Assay for M06 Transcription Factor (Internal Marker) (AID 2282950); details: HepG2 Attagene CIS-FACTORIAL M06 internal marker reporter; actives raise or lower the signal
Procedure, shortened: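 HepG2 liver cells, 24 h exposure. Reporter transcripts from transfected cis-element constructs quantified by RT-PCR/capillary electrophoresis fluorescence. Bidirectional curve fit against DMSO.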

[4] = target: Hypoxia-inducible factor 1-alpha (Homo sapiens) (UniProt Q16665); assay: ATG_HIF1a_CIS: Attagene CIS-FACTORIAL HepG2 Assay for human Hypoxia Inducible Factor 1 (HIF1A) (AID 2282951); details: HepG2 Attagene cis-factorial HIF1a reporter transcription; actives raise or lower the signal
Procedure, shortened: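 Endogenous-TF cis reporter readout, human HepG2 cells, 24 h incubation; mRNA detected via RT-PCR and capillary electrophoresis fluorescence; DMSO-normalised bidirectional fitting.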

[5] = target: Hepatocyte nuclear factor 6 (Homo sapiens) (UniProt Q9UBC0); assay: ATG_HNF6_CIS: Attagene CIS-FACTORIAL HepG2 Assay for human Hepatocyte Nuclear Factor 6 (HNF6) (AID 2282952); details: HepG2 Attagene cis-factorial HNF6 reporter transcription; actives raise or lower the signal
Procedure, shortened: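 Using cis-element reporters in HepG2 liver cells, the assay tracks endogenous factor-driven transcription 24 h post-dosing. Signal comes from 6-FAM-labelled, HpaI-digested RT-PCR fragments, with gain or loss scored against DMSO.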

[6] = target: Heat shock factor protein 1 (Homo sapiens) (UniProt Q00613); assay: ATG_HSE_CIS: Attagene CIS-FACTORIAL HepG2 Assay for human Heat Shock Transcription Factor 1 (HSE) (AID 2282953); details: HepG2 HSE cis-reporter, Attagene RNA transcription; actives raise or lower the signal
Procedure, shortened: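 Endogenous transcription factor activity captured via cis-promoter reporter units transfected into HepG2; treatment lasted 24 h. Fluorescence intensity of reporter fragments analysed with bidirectional curve fitting, DMSO baseline.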

[7] = ATG_MRE_CIS: Attagene CIS-FACTORIAL HepG2 Assay for human Metal Responsive Element (MRE) (AID 2282954); details: HepG2 MRE cis-reporter transcription, Attagene multiplex; actives raise or lower the signal
Procedure, shortened: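 Measured here is mRNA induction from an MRE cis-element reporter in HepG2 after 24 h, quantified by fluorescence of labelled RT-PCR products on capillary electrophoresis; gain- and loss-of-signal fits use DMSO as baseline.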

[8] = target: Paired box protein Pax-6 (Homo sapiens) (UniProt P26367); assay: ATG_Pax6_CIS: Attagene CIS-FACTORIAL HepG2 Assay for human Paired Box 6 (PAX6) (AID 2282956); details: HepG2 CIS-FACTORIAL PAX6 reporter transcription, RNA readout; actives raise or lower the signal
Procedure, shortened: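 Read-out is reporter transcript level, measured by RT-PCR with fluorescent primer extension and capillary electrophoresis after 24 h dosing of transfected HepG2 cells. Activity in either direction fitted relative to DMSO control.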

[9] = ATG_PXRE_CIS: Attagene CIS-FACTORIAL HepG2 Assay for human Pregnane X Receptor Element (PXRE) (AID 2282957); details: HepG2 Attagene CIS-FACTORIAL PXRE reporter, mRNA; actives raise or lower the signal
Procedure, shortened: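 Using HepG2 transfected with multiple reporter transcription units, endogenous factor-driven transcription was scored as reporter mRNA after 24 h exposure.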

[10] = ATG_PPRE_CIS: Attagene CIS-FACTORIAL HepG2 Assay for human Peroxisome Proliferator-activated Response Element (PPRE) (AID 2282958); details: HepG2 PPRE cis-element reporter, Attagene transcription factor profiling; actives raise or lower the signal
Procedure, shortened: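 After human HepG2 hepatoma cells were transiently transfected with cis-promoter reporter constructs, they were exposed to test chemicals for 24 hours. Reporter RNA was then reverse-transcribed, PCR-amplified, FAM-labeled, HpaI-digested and quantified by capillary electrophoresis.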

[11] = ATG_Sox_CIS: Attagene CIS-FACTORIAL HepG2 Assay for human SRY-box transcription factor (SOX) (AID 2282960); details: HepG2 Attagene cis-factorial SOX reporter, mRNA; actives raise or lower the signal
Procedure, shortened: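 Using transiently transfected HepG2 cells, reporter transcription driven by cis elements was assessed 24 h after dosing. Signal was fluorescence of capillary-separated RT-PCR products, with DMSO defining baseline activity.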

[12] = target: Transcription factor Sp1 (Homo sapiens) (UniProt P08047); assay: ATG_Sp1_CIS: Attagene CIS-FACTORIAL HepG2 Assay for human Specificity Protein 1 (Sp1) (AID 2282961); details: HepG2 Sp1 cis-reporter transcription, actives raise or lower the signal
Procedure, shortened: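 After transient transfection of HepG2 cells with cis-promoter reporter units and 24 h chemical treatment, reporter transcripts were quantified by RT-PCR and capillary electrophoresis fluorescence. Gain- and loss-of-signal fitted against DMSO.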

[13] = ATG_SREBP_CIS: Attagene CIS-FACTORIAL HepG2 Assay for human Sterol Regulatory Element Binding (SREBP) (AID 2282962); details: HepG2 Attagene cis-factorial SREBP reporter, mRNA; actives raise or lower the signal
Procedure, shortened: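 Endogenous SREBP activity read as cis-element-driven reporter transcript in transiently transfected HepG2, 24 h post-dosing; quantified via RT-PCR plus capillary electrophoresis of fluorescent fragments. Gain or loss of signal fitted relative to DMSO baseline.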

[14] = target: Signal transducer and activator of transcription 3 (Homo sapiens) (UniProt P40763); assay: ATG_STAT3_CIS: Attagene CIS-FACTORIAL HepG2 Assay for human Signal Transducer and Activator of Transcription 3 (STAT3) (AID 2282963); details: HepG2, Attagene cis-factorial STAT3 reporter transcription; actives raise or lower the signal
Procedure, shortened: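 Fluorescence intensity of 6-FAM-labelled reporter fragments, separated by capillary electrophoresis after RT-PCR, gave the signal. Cells were HepG2 transfected with cis-element reporter units and treated 24 h; fitting was bidirectional relative to DMSO.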

[15] = ATG_TA_CIS: Attagene CIS-FACTORIAL HepG2 Assay for human TA Basal Promoter (AID 2282964); details: HepG2 Attagene CIS-factorial TA basal promoter reporter; actives raise or lower the signal
Procedure, shortened: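 Fluorescence from labelled RT-PCR reporter fragments, separated by capillary electrophoresis, gives the signal. Cells: HepG2 transiently carrying multiple reporter units, 24 h chemical dosing. Gain or loss relative to DMSO.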

[16] = ATG_TCF_b_cat_CIS: Attagene CIS-FACTORIAL HepG2 Assay for human T-Cell-Factor with beta-catenin (TCF/b-cat) (AID 2282965); details: HepG2 TCF/beta-catenin cis-reporter transcription, actives raise or lower the signal
Procedure, shortened: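 HepG2, transient MRTU transfection, cis-element-driven reporters (endogenous TFs). 24 h compound exposure. Readout: reporter mRNA by RT-PCR + 6-FAM primer extension, HpaI digest, capillary electrophoresis. Gain/loss fit vs DMSO baseline.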

[17] = ATG_RORE_CIS: Attagene CIS-FACTORIAL HepG2 Assay for human RAR-related Orphan Receptor Element (RORE) (AID 2282959); details: HepG2 Attagene cis-factorial RORE reporter, mRNA; actives raise or lower the signal
Procedure, shortened: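 Measured here: transcript induction of a cis-regulated reporter in HepG2 cells transiently transfected via FuGene 6. After 24 h, RNA was processed by RT-PCR and fluorescent capillary electrophoresis; DMSO defined baseline activity.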

[18] = ATG_GRE_CIS: Attagene CIS-FACTORIAL HepG2 Assay for human Glucocorticoid Response Elements (GRE) (AID 2282947); details: HepG2 GRE cis-reporter, Attagene multiplex mRNA; actives raise or lower the signal
Procedure, shortened: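 Fluorescence intensity of reporter-specific cDNA fragments, separated by capillary electrophoresis, provides the signal. Constructs carry cis-regulating promoters in transiently transfected HepG2 liver cells; 24 h incubation; fitting is bidirectional against DMSO.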

Measured: AC50

Sequence of Signal transducer and activator of transcription 3 (Homo sapiens) (P40763 whole entry, looked up, the tested form may be a part): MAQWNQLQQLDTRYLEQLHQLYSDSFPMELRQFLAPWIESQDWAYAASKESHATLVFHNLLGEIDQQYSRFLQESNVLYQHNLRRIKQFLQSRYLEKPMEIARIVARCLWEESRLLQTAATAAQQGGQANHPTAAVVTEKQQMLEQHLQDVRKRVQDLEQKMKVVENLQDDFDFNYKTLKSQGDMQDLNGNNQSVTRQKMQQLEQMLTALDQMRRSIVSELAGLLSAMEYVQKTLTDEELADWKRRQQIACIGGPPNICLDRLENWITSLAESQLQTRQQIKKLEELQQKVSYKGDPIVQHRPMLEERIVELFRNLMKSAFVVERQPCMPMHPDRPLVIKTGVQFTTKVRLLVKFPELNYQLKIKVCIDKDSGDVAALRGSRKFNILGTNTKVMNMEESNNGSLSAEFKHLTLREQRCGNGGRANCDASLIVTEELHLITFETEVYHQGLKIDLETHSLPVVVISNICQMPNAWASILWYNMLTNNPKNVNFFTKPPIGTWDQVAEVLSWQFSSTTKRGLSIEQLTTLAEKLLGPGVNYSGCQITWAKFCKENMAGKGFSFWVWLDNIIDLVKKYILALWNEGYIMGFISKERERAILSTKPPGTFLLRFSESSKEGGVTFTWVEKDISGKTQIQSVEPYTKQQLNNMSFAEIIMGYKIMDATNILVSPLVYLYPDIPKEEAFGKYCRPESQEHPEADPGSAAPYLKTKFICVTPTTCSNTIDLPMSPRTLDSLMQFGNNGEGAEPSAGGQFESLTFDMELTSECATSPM
Sequence of Paired box protein Pax-6 (Homo sapiens) (P26367 whole entry, looked up): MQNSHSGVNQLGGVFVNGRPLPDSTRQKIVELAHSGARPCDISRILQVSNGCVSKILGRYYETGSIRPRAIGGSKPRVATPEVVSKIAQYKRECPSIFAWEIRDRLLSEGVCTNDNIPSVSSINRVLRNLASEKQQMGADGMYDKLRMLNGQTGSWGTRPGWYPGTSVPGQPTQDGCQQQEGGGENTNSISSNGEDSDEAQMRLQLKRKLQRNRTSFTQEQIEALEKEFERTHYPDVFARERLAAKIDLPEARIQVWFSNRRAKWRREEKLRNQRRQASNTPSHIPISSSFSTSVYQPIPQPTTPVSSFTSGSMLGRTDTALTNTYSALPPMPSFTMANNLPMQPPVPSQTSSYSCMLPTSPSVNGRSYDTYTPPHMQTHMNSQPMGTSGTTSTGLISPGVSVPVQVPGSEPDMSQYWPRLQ
Sequence of Hypoxia-inducible factor 1-alpha (Homo sapiens) (Q16665 whole entry, looked up): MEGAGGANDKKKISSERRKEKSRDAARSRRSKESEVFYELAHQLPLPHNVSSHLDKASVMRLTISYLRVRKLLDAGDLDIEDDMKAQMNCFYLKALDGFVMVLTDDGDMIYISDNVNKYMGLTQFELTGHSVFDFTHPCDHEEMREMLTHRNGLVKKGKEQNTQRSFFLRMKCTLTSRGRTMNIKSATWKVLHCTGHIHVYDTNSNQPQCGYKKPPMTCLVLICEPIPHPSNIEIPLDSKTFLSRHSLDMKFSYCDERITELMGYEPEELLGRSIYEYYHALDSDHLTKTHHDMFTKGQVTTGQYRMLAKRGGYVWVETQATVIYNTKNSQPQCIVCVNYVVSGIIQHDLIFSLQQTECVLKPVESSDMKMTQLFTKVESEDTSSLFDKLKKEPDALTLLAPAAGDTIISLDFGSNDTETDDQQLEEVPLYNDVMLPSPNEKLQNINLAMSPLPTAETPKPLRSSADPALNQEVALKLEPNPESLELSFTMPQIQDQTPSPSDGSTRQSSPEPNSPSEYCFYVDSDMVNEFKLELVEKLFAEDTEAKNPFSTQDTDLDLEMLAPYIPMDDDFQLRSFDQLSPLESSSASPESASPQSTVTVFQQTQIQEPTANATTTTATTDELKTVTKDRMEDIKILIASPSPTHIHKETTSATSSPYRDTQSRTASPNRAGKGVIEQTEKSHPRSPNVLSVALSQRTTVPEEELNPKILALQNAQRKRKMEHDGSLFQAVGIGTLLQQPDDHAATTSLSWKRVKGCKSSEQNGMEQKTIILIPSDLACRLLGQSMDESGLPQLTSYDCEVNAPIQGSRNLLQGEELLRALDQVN
Sequence of Heat shock factor protein 1 (Homo sapiens) (Q00613 whole entry, looked up, the tested form may be a part): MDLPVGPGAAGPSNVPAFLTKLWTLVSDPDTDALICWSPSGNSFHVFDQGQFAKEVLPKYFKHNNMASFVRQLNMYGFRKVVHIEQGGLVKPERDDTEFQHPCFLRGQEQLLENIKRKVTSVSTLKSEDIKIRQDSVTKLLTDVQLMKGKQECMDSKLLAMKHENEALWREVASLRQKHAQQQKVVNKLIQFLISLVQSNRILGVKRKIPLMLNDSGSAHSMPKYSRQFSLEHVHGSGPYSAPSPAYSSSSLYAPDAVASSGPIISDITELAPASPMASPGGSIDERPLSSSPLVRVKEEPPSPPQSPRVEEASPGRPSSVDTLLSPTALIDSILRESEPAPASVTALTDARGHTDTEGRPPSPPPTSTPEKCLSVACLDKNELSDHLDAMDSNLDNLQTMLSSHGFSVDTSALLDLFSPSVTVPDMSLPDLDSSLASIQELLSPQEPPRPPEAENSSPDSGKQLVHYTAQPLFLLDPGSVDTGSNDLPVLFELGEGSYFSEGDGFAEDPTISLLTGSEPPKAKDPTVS
Sequence of Transcription factor Sp1 (Homo sapiens) (P08047 whole entry, looked up): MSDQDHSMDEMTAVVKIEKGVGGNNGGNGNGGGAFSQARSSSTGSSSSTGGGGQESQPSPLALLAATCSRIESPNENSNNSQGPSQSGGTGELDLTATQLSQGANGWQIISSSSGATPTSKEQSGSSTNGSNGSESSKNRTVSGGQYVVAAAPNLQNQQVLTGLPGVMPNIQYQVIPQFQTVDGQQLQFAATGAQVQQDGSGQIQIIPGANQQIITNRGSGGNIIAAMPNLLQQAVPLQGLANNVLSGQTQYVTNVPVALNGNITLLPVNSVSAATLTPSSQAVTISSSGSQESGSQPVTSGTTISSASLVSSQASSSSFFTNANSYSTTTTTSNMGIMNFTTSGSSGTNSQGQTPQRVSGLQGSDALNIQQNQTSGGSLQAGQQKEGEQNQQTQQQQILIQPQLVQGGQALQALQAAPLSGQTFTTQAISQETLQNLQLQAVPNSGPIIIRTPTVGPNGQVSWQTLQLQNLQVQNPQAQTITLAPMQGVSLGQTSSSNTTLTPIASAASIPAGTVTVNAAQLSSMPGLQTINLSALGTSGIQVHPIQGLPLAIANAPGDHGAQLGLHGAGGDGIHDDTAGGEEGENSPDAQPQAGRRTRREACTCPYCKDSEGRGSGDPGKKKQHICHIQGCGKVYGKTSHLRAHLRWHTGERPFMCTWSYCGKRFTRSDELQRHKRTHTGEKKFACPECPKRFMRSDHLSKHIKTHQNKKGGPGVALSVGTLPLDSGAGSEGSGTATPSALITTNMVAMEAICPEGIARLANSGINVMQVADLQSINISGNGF
Sequence of Hepatocyte nuclear factor 6 (Homo sapiens) (Q9UBC0 whole entry, looked up, the tested form may be a part): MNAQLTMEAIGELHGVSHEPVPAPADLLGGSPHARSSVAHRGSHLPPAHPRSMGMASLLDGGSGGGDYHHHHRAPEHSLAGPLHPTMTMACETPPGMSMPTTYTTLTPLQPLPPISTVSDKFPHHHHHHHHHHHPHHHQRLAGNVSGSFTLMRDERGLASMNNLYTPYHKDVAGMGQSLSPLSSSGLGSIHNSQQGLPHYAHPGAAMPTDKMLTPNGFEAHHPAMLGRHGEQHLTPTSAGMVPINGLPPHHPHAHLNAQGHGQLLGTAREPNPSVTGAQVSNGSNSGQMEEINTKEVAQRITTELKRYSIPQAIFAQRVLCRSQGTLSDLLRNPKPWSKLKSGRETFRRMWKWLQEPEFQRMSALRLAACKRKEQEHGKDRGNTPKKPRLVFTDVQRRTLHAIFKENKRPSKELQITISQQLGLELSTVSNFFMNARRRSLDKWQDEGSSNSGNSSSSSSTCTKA

CCCCCCCCCc1ccc(O)cc1
active: [2] 166 µM | [4] 178 µM | [5] 145 µM | [7] 17.5 µM | [9] 169 µM and 11.1 µM | [14] 168 µM | [16] 100 µM
inactive: [1] | [2] | [3] | [4] | [5] | [6] | [7] | [8] | [9] | [10] | [11] | [12] | [13] | [14] | [15] | [16]

CCC(C)(CC)c1cc(NC(=O)c2c(OC)cccc2OC)on1
inactive: [1] | [2] | [3] | [5] | [6] | [8] | [10] | [17] | [11] | [12] | [14] | [15] | [16]
active: [4] 8.77 µM | [7] 14.4 µM | [9] 0.202 µM

C=CC(=O)NCNC(=O)C=C
inactive: [18] | [1] | [2] | [3] | [4] | [5] | [6] | [7] | [8] | [9] | [10] | [11] | [12] | [14] | [15] | [16]

Cc1ccccc1O
inactive: [18] | [1] | [2] | [3] | [4] | [5] | [6] | [7] | [8] | [9] | [10] | [17] | [11] | [12] | [13] | [14] | [15] | [16]

CCOC(=O)C(O)(c1ccc(Cl)cc1)c1ccc(Cl)cc1
active: [4] 0.000836 µM | [7] 11.1 µM | [9] 3.33 µM
inactive: [18] | [1] | [2] | [3] | [5] | [6] | [8] | [10] | [17] | [11] | [12] | [13] | [14] | [15] | [16]

O=C(O)C(F)(F)C(F)(F)C(F)(F)C(F)(F)C(F)(F)C(F)(F)C(F)(F)C(F)(F)C(F)(F)F
inactive: [18] | [2] | [3] | [4] | [5] | [6] | [9] | [10] | [17] | [11] | [12] | [13] | [14] | [15]
active: [1] 48.2 µM and 33.8 µM and 90.4 µM | [2] 78.3 µM | [4] 26.6 µM | [5] 58.9 µM | [6] 50.3 µM and 50 µM | [7] 49.2 µM and 42.6 µM and 22.6 µM | [8] 49 µM and 33 µM and 54.8 µM | [9] 57.5 µM | [10] 47.5 µM and 14.8 µM | [17] 50.5 µM and 32.8 µM | [11] 33.4 µM | [16] 45 µM and 35.7 µM and 14.7 µM
